Screening results from PubChem.
The list is not random: actives were taken first. Their share in the collection is about 5.5%.
Integrin act MD = integrin-mediated muscular dystrophy alleviation activation; Potency, µM (series often up to 38.3 µM), usual class: activators; AID 624291; 350,000 compounds, 0.064% hits; alpha7betagal myoblasts, beta-gal FDG fluorescence, 48 h; also: nearly all actives have a fitted effect of over 60% in size
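alpha7betagal+/- myoblasts (passage 13, 250/well) treated 48 h at 37C with compounds at 1:260 dilution of DMSO stock. Lysed, then beta-galactosidase activity read as FDG fluorescence (ex 480/em 540) after 30 min, with pre-read for autofluorescence.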
RORgamma inh = blocks mouse ROR gamma transcriptional activity; 310,000 compounds, 5.4% hits; Drosophila S2 Gal4-RORgamma UAS-luciferase reporter, 20 h; Potency, µM (highest dose often 53.6 µM), usual class: inhibitors; P51450; AID 2551; also: nearly all actives have a fitted effect of over 60% in size
Target sequence (P51450 whole entry, looked up, the tested form may be a part): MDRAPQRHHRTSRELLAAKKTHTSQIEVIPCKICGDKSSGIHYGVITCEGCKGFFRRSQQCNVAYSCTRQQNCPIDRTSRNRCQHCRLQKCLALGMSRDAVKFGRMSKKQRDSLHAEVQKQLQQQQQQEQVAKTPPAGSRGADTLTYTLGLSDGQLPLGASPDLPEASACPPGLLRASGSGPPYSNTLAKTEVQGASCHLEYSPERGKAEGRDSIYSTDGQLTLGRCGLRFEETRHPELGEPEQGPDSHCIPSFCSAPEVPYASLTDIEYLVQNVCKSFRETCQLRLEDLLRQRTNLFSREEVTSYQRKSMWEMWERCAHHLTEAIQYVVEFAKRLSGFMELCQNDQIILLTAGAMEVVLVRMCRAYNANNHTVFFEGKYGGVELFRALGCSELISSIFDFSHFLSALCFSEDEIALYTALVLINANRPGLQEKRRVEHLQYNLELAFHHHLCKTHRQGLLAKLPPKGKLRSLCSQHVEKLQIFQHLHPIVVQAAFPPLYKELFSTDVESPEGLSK
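Compounds are pin-transferred onto Drosophila Schneider cells expressing a copper-inducible Gal4–ROR gamma transactivation domain fusion. After 1 hr, copper sulfate is added to 700 uM final; luciferase is read 20 hr later.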
uPA surface inh = blocks generation of uPA at the cell surface. Potency, µM (top dose mostly 38.3 µM), hits mostly inhibitors. 330,000 compounds, 0.31% hits. cell surface uPA generation assay, qHTS. AID 540303; active = well fitted inhibition curve with a large enough effect; inconclusive = small, poorly fitted or top-dose-only effect; inactive = no such curve, though single readings can be large or run the other way; tested in mouse RAW 264.7 cells; also: nearly all actives have a fitted effect of over 55% in size
VP16 counter = Gal4-VP16 reporter inhibition counter-screen; Drosophila S2 Gal4-VP16 UAS-luciferase, luminescence, 20 h; Potency, µM (highest dose often 53.6 µM), actives largely listed as inhibitors; 310,000 compounds, 3.5% hits; AID 2546;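 also: Gal4-VP16 expression switched on by copper sulfate through the metallothionein promoter; nearly all actives have a fitted effect of over 50% in size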
Mito fusion yeast = mitochondrial division inhibition or fusion activation; S. cerevisiae fusion-defective mutant growth rescue, CellTiterGlo 48 h; 320,000 compounds, 0.23% hits; Potency, µM (doses to about 46.1 µM), most hits filed as activators; also: nearly all actives have a fitted effect of over 45% in size
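Growth-rescue viability read-out: after 48 h at the non-permissive 37C in glycerol/ethanol YPEG, yeast mitochondrial fusion mutants are measured by CellTiterGlo luminescence; compounds (23 nl pinned per well) restoring growth score as division inhibitors or fusion activators.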
Chronic BCR inh = blocks chronic active B-cell receptor signaling. ABC-DLBCL IkBa-CBG/CBR reporter, luminescence ratio, 4 h. 340,000 compounds, 0.05% hits. Potency, µM (titrated, usually from 46.1 µM), actives largely listed as inhibitors; active = well fitted inhibition curve with a large enough effect in the signal ratio, with a control signal flat, not every such curve was filed as active; inconclusive = small, poorly fitted or top-dose-only effect, or effect the other way, or a change in a side signal; the % refers to the signal ratio
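TMD8 ABC-DLBCL cells carrying doxycycline-inducible green luciferase fused to IkappaBalpha plus unfused red luciferase were exposed to compounds (up to 46 uM) for 4 hrs at 37C. Activity came from the overlap-corrected green/red luminescence ratio.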
Large screens that a line does not name were inactive. Unless noted, calls follow the shape of the dose curve; as a rule, active = well fitted curve in the direction sought with a large enough effect; inconclusive = small, poorly fitted or top-dose-only effect, or another doubt; inactive = no such curve, though single readings can be large; an effect the other way counts as inactive or inconclusive.

O=C(Nc1ncccc1O)c1ccc(Oc2ccccc2)cc1	Integrin act MD inconclusive, RORgamma inh inconclusive, VP16 counter 14µM, Mito fusion yeast inconclusive, Chronic BCR inh inconclusive (no result: uPA surface inh)
Cc1ccc(S(=O)(=O)N2CCC(C(=O)N3CCCC3C(=O)N[C@@H](CC(C)C)C(=O)NCC(N)=O)CC2)cc1 (stereo not given in full)	none
COc1ccccc1/C=C/CN1CCN(Cc2ccc(C)o2)C(CCO)C1 (stereo not given)	none
CC(=O)N1CCC(=NNC(=O)c2cc3ccccc3cc2O)CC1	RORgamma inh 10µM
COc1ccccc1C(=O)NCCC(=O)NCC1CCCCC1	none (no result: RORgamma inh, VP16 counter, Mito fusion yeast)
COc1ccc(CNC(=O)c2cnn3c(C)c(Cc4ccc(F)cc4)c(C)nc23)cc1	none (no result: Integrin act MD, RORgamma inh, uPA surface inh, VP16 counter, Mito fusion yeast)
COC(=O)c1ccccc1NC(=O)CSc1ncn[nH]1	none
COc1ccc(C(=O)Nc2nc3cc4c(cc3s2)OCCO4)c(OC)c1	RORgamma inh 0.028µM, VP16 counter 0.4µM, Chronic BCR inh inconclusive
CCOC(=O)c1ccc(NC(=S)NC(=O)C2CCCC2)cc1	RORgamma inh 7.08µM, VP16 counter 7.08µM, Chronic BCR inh inconclusive
COc1cccc(/C=N/n2c(-c3n[nH]c4c3CCC4)n[nH]c2=S)c1OC	none
Cn1c(/C(C#N)=C(\O)c2cccc(F)c2)nc2ccccc21	RORgamma inh 7.08µM, VP16 counter 7.08µM
S=C(NCCCc1ccccc1)Nc1ccccc1Cl	RORgamma inh inconclusive, Chronic BCR inh inconclusive
C=C(C)C(=O)Nc1ccc2c(c1)OCCOCCOCCO2	none
Cc1noc(C)c1-c1ccc2ncnc(NC3CCCc4ccccc43)c2c1 (stereo not given)	RORgamma inh 28µM (no result: Integrin act MD, uPA surface inh, Mito fusion yeast, Chronic BCR inh)
c1cncc(-c2cc(NCc3cccs3)ncn2)c1	none (no result: Integrin act MD, uPA surface inh, Mito fusion yeast, Chronic BCR inh)
COc1cccc(-c2nnc(SCC(=O)Nc3cc(C)on3)o2)c1	RORgamma inh 12.6µM, Chronic BCR inh inconclusive
CCN(CC(=O)NCc1ccc(F)cc1)Cc1nc2cc(Cl)ccc2c(=O)[nH]1	VP16 counter inconclusive, Chronic BCR inh inconclusive
Cc1nc([N+](=O)[O-])c(Br)n1CC(=O)c1ccc2ccccc2c1	RORgamma inh 14µM, VP16 counter inconclusive, Chronic BCR inh inconclusive
CNC1C(O)C(OC2C(NC(=O)C(O)CN)CC(N)C(OC3OC(CN)C(O)C(O)C3O)C2O)OCC1(C)O (stereo not given)	none (no result: Integrin act MD, uPA surface inh, Mito fusion yeast, Chronic BCR inh)
S=c1[nH]cc(Cc2ccccc2)s1	RORgamma inh 13µM, VP16 counter inconclusive
O=C(c1ccc2c3c(cccc13)CC2)C1CCCN(Cc2ccccn2)C1 (stereo not given)	RORgamma inh 3.55µM, VP16 counter 11.2µM
Cc1ccc(C(=O)Nc2nc(-c3ccc([N+](=O)[O-])cc3)cs2)o1	VP16 counter inconclusive, Chronic BCR inh inconclusive
COC(=O)C1=C(C)N(Cc2ccccc2)C(=S)N[C@H]1c1cccc(F)c1	RORgamma inh 4.47µM, VP16 counter 12.6µM, Chronic BCR inh inconclusive
NC(=S)N/N=C\c1ccc(-c2cccc(Cl)c2Cl)o1	RORgamma inh 0.89µM, VP16 counter 1.1µM, Chronic BCR inh inconclusive
Cc1cnc(CNc2nc(-c3c(C)noc3C)nc3ccccc23)cn1	none (no result: Integrin act MD, uPA surface inh, Mito fusion yeast, Chronic BCR inh)
Cc1ccccc1NC(=O)c1[nH]cnc1C(=O)NN	none
O=C(O)CCCCCN1C(=O)/C(=C/c2ccncc2)SC1=S	RORgamma inh 11µM, VP16 counter 10µM, Chronic BCR inh inconclusive
N.N.N.N.N.N.N.N.N.N.N.N.N.N.O.O.[Ru+4].[Ru+5].[Ru+5]	none (no result: Integrin act MD, RORgamma inh, uPA surface inh, VP16 counter, Chronic BCR inh)
O=C(NCC(=O)N1CCCC(C(F)(F)F)C1)c1ccc(Oc2ccccc2)cc1 (stereo not given)	RORgamma inh 8.9µM, VP16 counter 13µM, Chronic BCR inh inconclusive
CCN(C(N)=S)c1ccccc1	RORgamma inh 11.2µM
O=C(O)CC1S/C(=N\N=C/c2ccccc2)N(c2ccc(O)cc2)C1=O (stereo not given)	none
COc1ccccc1C(=O)N(CCC1CCCN1C)c1nc2ccccc2s1 (stereo not given)	RORgamma inh 7.1µM, VP16 counter inconclusive, Chronic BCR inh inconclusive
Cc1ccc(-c2c(C(=O)N/N=C/c3ccoc3)nnn2-c2nonc2N)cc1	RORgamma inh 11µM, VP16 counter inconclusive
CCCCCCCCCCCCCCCC[n+]1cccc(C(=O)N(CC)CC)c1	uPA surface inh inconclusive
